Screening results (PubChem BioAssay)
Tb PFK inh-1 – blocks T. brucei phosphofructokinase | O15648 | T. brucei PFK, ADP-Glo luminescence | Potency, µM (series often up to 57.5 µM), without a hit: at the highest dose activity, negative = inhibition, actives largely listed as inhibitors | 330,000 compounds, 0.17% hits;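 also: 0% = uninhibited 1x PFK enzyme wells and -100% = no-enzyme wells; nearly all actives have a fitted effect of over 60% in size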
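Compounds were pin-transferred as a titration series up to 57 uM into substrate buffer (0.5 mM F6P, 0.1 mM ATP, pH 8.0), then 1.25 nM PFK was added and reactions ran 45 min before ADP-Glo detection.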
B2AR arrestin – beta2AR (human) beta-arrestin recruitment activity. P07550. beta-arrestin recruitment to beta2AR, cell-based reporter. Potency, µM (doses to about 46.1 µM), for inactives: top-dose activation, actives largely listed as activators. 330,000 compounds, 0.02% hits. AID 492947;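 also: 0% = DMSO controls and full agonism = EC100 isoproterenol or metaproterenol; nearly all actives have a fitted effect of over 65% in size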
Target sequence (P07550 whole entry, looked up): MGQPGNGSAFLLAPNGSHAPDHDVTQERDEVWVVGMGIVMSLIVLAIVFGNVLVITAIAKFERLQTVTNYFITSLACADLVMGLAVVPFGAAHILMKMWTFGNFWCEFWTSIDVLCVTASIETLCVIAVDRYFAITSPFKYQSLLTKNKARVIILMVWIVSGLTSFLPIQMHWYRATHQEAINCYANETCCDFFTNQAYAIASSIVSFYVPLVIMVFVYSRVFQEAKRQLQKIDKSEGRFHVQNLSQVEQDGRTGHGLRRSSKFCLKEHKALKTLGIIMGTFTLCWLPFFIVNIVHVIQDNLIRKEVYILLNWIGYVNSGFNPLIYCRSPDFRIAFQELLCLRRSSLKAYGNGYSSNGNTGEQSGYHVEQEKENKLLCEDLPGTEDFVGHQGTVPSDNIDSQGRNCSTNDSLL
Chronic BCR inh – inhibitors of chronic active B-cell receptor signaling. ABC-DLBCL IkBa-CBG/CBR reporter, luminescence ratio, 4 h. Potency, µM (highest dose often 46.1 µM), inactives show top-dose activity change, negative = inhibition, actives largely listed as inhibitors. 340,000 compounds, 0.05% hits. AID 493014; active = well fitted inhibition curve with a large enough effect in the signal ratio, with a control signal flat, not every such curve was filed as active; inconclusive = small, poorly fitted or top-dose-only effect, or effect the other way, or a change in a side signal; the % refers to the signal ratio;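 also: plate controls were basal doxycycline-induced cells for no effect and cells given 10 µM MG132 for full effect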
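Compounds up to 46 uM were incubated four hours with TMD8 cells whose green CBG68 luciferase is fused to IkappaBalpha; red CBR luminescence normalised the signal, and concentration-effect curves were fitted to fusion, red and ratio data.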
MBNL1 CUG block – blocks human MBNL1 binding to CUG repeat RNA; 280,000 compounds, 0.036% hits; Potency, µM (top dose mostly 57.5 µM), inactives show at the top dose activity change, negative = inhibition, usual class: inhibitors; AID 2675; TR-FRET MBNL1-His/biotin-(CUG)12 binding, 665/545 ratio; active = well fitted inhibition curve with a large enough effect in the signal ratio, with a control signal flat, not every such curve was filed as active; inconclusive = small, poorly fitted or top-dose-only effect, or effect the other way, or a change in a side signal; inactive = no such curve, though single readings can be large or run the other way; the % refers to the signal ratio; also: % is scaled to controls: 0 for no effect and ±100 for the full control effect
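Compound titration spanned 92 nM–58 uM against the MBNL1-His/biotin-(CUG)12 complex. After 60 min at room temperature with 5 nM streptavidin-XL665 and 0.055 ng/ul terbium anti-His, ratiometric 665/545 nm emission (Ex 340 nm) normalized to controls.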
TbPFK ATP – inhibits T. brucei PFK measured by ATP depletion | shares compounds with Tb PFK inh-1 | Tb PFK enzyme, ATP depletion, Kinase-Glo Plus luminescence | Potency, µM (titrated, usually from 57.5 µM), without a hit: at the top dose inhibition | 1,100 compounds, 47% hits | AID 504636; calls by dose curve; also: nearly all actives have a fitted effect of over 60% in size
Tb PFK inh-2 – validation of T. brucei phosphofructokinase inhibitors; purified T. brucei PFK, ADP-Glo luminescence, 45 min; Potency, µM (series often up to 57.5 µM), inactives show at the top dose activity change, negative = inhibition, hits mostly inhibitors; 1,100 compounds, 41% hits; shares compounds with Tb PFK inh-1; AID 504637;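 also: plate controls were full PFK enzyme control for no effect and no enzyme control for full effect; nearly all actives have a fitted effect of over 60% in size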
The depositor's hits bear a star; ? = inconclusive; nt = not tested or not shown; [ ] = another dose, or the depositor's remark. Shown are actives, neighbours in structure and some others; about 0.27% of the full set was active somewhere. Unless noted, calls follow the shape of the dose curve; as a rule, active = well fitted curve in the direction sought with a large enough effect; inconclusive = small, poorly fitted or top-dose-only effect, or another doubt; inactive = no such curve, though single readings can be large; an effect the other way counts as inactive or inconclusive. Potency is read from the fitted curve at half-maximal effect.

SMILES	Tb PFK inh-1	B2AR arrestin	Chronic BCR inh	MBNL1 CUG block	TbPFK ATP	Tb PFK inh-2
Cc1cccc(-n2c(=O)c3c4c(sc3n3c(C)nnc23)CCCC4)c1	nt	nt	3.6%	nt	nt	nt
Cc1ccc(-c2nc3c(c(SCC(=O)Nc4cccc(C(=O)O)c4)n2)Cc2cccc(C)c2O3)cc1	1.69µM*	-0.3%	7.9%	nt	1.07µM*	?
CCCc1cc(=O)[nH]c(NCCc2ccccc2)n1	0.2%	-1.1%	?	-6.9%	nt	nt
CCOC(=O)c1c(S(=O)(=O)N2CCCC(C(=O)Nc3cc(C)ccc3OC)C2)c(C)n(C)c1C (stereo not given)	nt	nt	-1.1%	nt	nt	nt
O=C(O)CC1S/C(=N/N=C/c2ccc(-c3ccccc3[N+](=O)[O-])o2)NC1=O (stereo not given)	?	0.0%	?	?	-30.6%	?
Cc1cc(OCC(=O)OCC(=O)N(C)C2CCS(=O)(=O)C2)ccc1Cl (stereo not given)	-3.0%	-0.3%	-5.2%	nt	nt	nt
Cc1cc(-c2nc3c4c5c(sc4[nH]c(=O)n3n2)CCC5)c(C)o1	?	-0.4%	3.9%	1.2%	15.7%	-9.3%
Cc1nc(C)c(-c2csc(Nc3ccc(S(N)(=O)=O)cc3)n2)s1	1.1%	0.2%	?	28.4%	nt	nt
Cc1nc2sc3c(c2c(=O)[nH]1)CCC3	12.7%	-1.3%	-2.2%	-2.8%	nt	nt
COc1ccc(C(=S)N2CCN(c3ccccc3Cl)CC2)cc1OC	?	-0.4%	2.0%	4.5%	nt	nt
O=C(Cc1ccccc1)N/N=C/c1cccnc1	-11.0%	0.4%	-0.5%	2.3%	nt	nt
O=S(=O)(c1ccc(NC(=S)NCCc2ccccc2)cc1)N1CCOCC1	-3.6%	-1.3%	-1.7%	-15.6%	nt	nt
CCOc1ccc(C2C(=O)N(C3CCCCCC3)CC(=O)N2Cc2ccc(F)cc2)cc1OC (stereo not given)	nt	nt	1.9%	nt	nt	nt
Cc1cc(C)n(-c2nc(-c3ccccc3)cs2)n1	1.2%	0.2%	?	2.3%	nt	nt
CCOc1ccccc1C(=O)Nc1ccc2c(c1)C(=O)NC2=O	-12.1%	0.5%	-0.9%	5.1%	nt	nt
CC(C)(C)N(Cc1ccccc1)C(=O)COC(=O)CCN1C(=O)C2CC=CCC2C1=O (stereo not given)	-0.6%	0.1%	8.0%	nt	nt	nt
COc1ccc(N=C2SC(C(N)=O)CC(=O)N2Cc2ccc3c(c2)OCO3)cc1 (stereo not given)	?	-0.6%	?	nt	1.69µM*	?
O=C(N/N=C\C=C\c1ccc2c(c1)OCO2)c1cccnc1	0.0%	-1.6%	?	?	nt	nt
C=C(C)C(=O)Nc1cccc(C2=NOC3(C2)C[C@@H](C(N)=O)N(C(=O)CCCCC)C3)c1 (stereo not given in full)	2.69µM*	-0.6%	?	-19.0%	0.151µM*	0.239µM*
COc1cccc(NC(=O)CN(C)C(=O)c2ccc(Cl)c(S(=O)(=O)N3CCCCCC3)c2)c1	-1.6%	0.2%	4.0%	nt	nt	nt
NS(=O)(=O)c1ccc(CNC(=S)Nc2ccc(F)c(Cl)c2)cc1	?	-0.2%	-20.6%	-28.4%	nt	nt
CCOc1cccc2cc(-c3nc4ccc(C(=O)O)cc4[nH]3)c(=O)oc12	-12.6%	-0.2%	?	nt	nt	nt
CC1CCN(S(=O)(=O)c2ccc3c(c2)CCC(=O)N3CC(=O)Nc2cccc(C#N)c2)CC1	9.53µM*	-0.2%	10.4%	nt	6.01µM*	12µM*
Fc1cccc(NCc2cn3ccccc3n2)c1	12µM*	-0.1%	12.7%	-4.7%	?	-17.1%
O=C(Nc1ccc(S(=O)(=O)Nc2ccccc2)cc1)C1COc2ccccc2O1 (stereo not given)	10.7µM*	-1.4%	23.4%	-8.5%	12µM*	30.1µM*
SMILES	Tb PFK inh-1	B2AR arrestin	Chronic BCR inh	MBNL1 CUG block	TbPFK ATP	Tb PFK inh-2
NS(=O)(=O)c1ccc(NC(=O)COC(=O)COc2ccc(Cl)cc2)cc1	-3.0%	-0.9%	0.6%	-9.0%	nt	nt
Cc1ccc(-c2csc(Nc3ccc(S(N)(=O)=O)cc3)n2)o1	10.7µM*	-0.4%	10.4%	27.1%	?	?
COc1ccccc1CCNC(=O)c1cccc(S(=O)(=O)N2CCc3ccccc3C2)c1	4.7%	-0.7%	-6.4%	nt	nt	nt
Cc1c(Br)c(O)c(Br)c2sc(=O)oc12	?	-0.3%	9.7%	nt	14.0%	-28.2%
O=C(CSc1nc(-c2ccccc2)nc2c1Cc1ccccc1O2)Nc1ccc(C(=O)O)cc1	?	-0.3%	6.9%	-2.9%	nt	nt
CCOc1ccccc1N1CCN(C(=O)c2cc(-c3cc(OC)ccc3OC)nc3ccccc23)CC1	1.2%	5.8%	14.3%	7.4%	nt	nt
COC(=O)c1cc(C(=O)OCC(=O)c2ccc3c(c2)NC(=O)CO3)cc([N+](=O)[O-])c1	-3.1%	-0.3%	1.6%	nt	nt	nt
O=C(Cc1ccc(F)cc1)Nc1cccc(S(=O)(=O)N2CCCC2)c1	0.5%	-0.4%	?	nt	nt	nt
NC(=O)c1cccn1Cc1cccc(Cl)c1	?	-0.3%	?	-20.2%	?	?
O=C(COC(=O)/C=C/c1ccco1)Nc1ncc(C(F)(F)F)cc1Cl	16.9µM*	-0.7%	8.0%	15.2%	10.7µM*	13.5µM*
O=[N+]([O-])c1ccccc1-c1ccc(/C=N/n2cnnc2)o1	-3.1%	-0.5%	-8.3%	?	nt	nt
O=C(O)c1cc2ncc(-c3[nH]ncc3[N+](=O)[O-])cn2n1	?	-0.3%	4.4%	?	-21.4%	?
CCCN1C(=O)S/C(=C\c2ccc(N3CCOCC3)o2)C1=O	?	0.7%	-16.7%	-11.3%	nt	nt
O=S(=O)(Nc1cc(S(=O)(=O)N2CCOCC2)ccc1Cl)c1ccccc1	-5.3%	-0.4%	1.3%	nt	nt	nt
COC(=O)c1ccc(NC(=O)Nc2ccc([N+](=O)[O-])cc2)cc1	1.4%	-0.6%	?	2.4%	nt	nt
O=C(O)c1ccc2c(c1)C(=O)/C(=C/c1ccccc1)C2=O	?	0.0%	?	?	-16.4%	?
O=c1ccnc(NCCc2ccccc2)[nH]1	9.53µM*	-0.2%	4.4%	-16.8%	21.3µM*	26.9µM*
CC(C)OCCCNC(=S)Nc1ccc(S(N)(=O)=O)cc1	26.9µM*	3.6%	?	nt	6.75µM*	13.5µM*
O=C1C=CC(=O)N1CCNc1ncc(C(F)(F)F)cc1Cl	21.3µM*	-0.3%	?	-4.0%	5.36µM*	13.5µM*
O=S(=O)(O)c1cc(OS(=O)(=O)c2ccccc2)cc2ccccc12	23.9µM*	0.1%	1.4%	?	?	?
CCOc1ncccc1C(=O)OCc1csc(CC(=O)Nc2ccccc2C)n1	-6.1%	0.5%	-1.0%	nt	nt	nt
